Values without a mark were called inactive. For part of these data: Measured potencies and affinities stand elsewhere. Active and inactive are the calls of the source. Unless noted, no rule for the calls is given here.
Assays:
[1] = antimalarial activity against Dd2 strain (AID 2302;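 active = growth inhibition above 50% at the single 2 µM test dose, taken to imply half-maximal potency below 2 µM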;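 also: 0% = DMSO untreated growth and 100% = chloroquine plus artemisinin killed control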); details: P. falciparum Dd2 in RBCs, LDH growth readout, 72 h; at 2 µM; stronger effect = higher value
[2] = human hepatoma cell viability loss – ATP luminescence, cytotoxicity control for P. falciparum antimalarial project, primary screen (AID 2303;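 active = inhibition above 50%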;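 also: 0% = DMSO wells and 100% = digitonin-killed cells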); details: HepG2 viability, 24-48 h, at 10 µM, stronger effect = higher value
[3] = biological target: L-lactate dehydrogenase (Plasmodium falciparum (isolate CDC / Honduras)) (UniProt Q27743); experiment: PfLDH activity inhibition – cell lysate, 3D7 strain, counter-screen for P. falciparum growth inhibition project (AID 2304);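 also: 0% = vehicle and 100% = reference inhibitor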; details: P. falciparum 3D7 crude extract, LDH APAD/NBT absorbance; at 2 µM; stronger effect = higher value
[4] = inhibition of 3D7 malaria parasite growth – strain 3D7 (AID 2306);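 also: 0% = DMSO wells and 100% = chloroquine plus artemisinin control wells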; details: P. falciparum 3D7 erythrocytic growth, LDH absorbance, 72 h; at 2 µM; stronger effect = higher value
[5] = biological target: Calcium-dependent protein kinase 1 (Plasmodium falciparum (isolate 3D7)) (UniProt P62344); experiment: PfCDPK1 kinase inhibitors, biochemical, TCAMS library (AID 1159585; cut-off not given, nearly all actives have IC50 up to about 0.98 µM;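 also: inhibitors leave more ATP so luminescence rises with inhibition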); details: recombinant PfCDPK1, Kinase-Glo ATP depletion luminescence
[6] = biological target: Plasmodium falciparum protein kinase 6 (PK6, PF3D7_1337100) (UniProt Q8IDW1); experiment: PfPK6 kinase inhibitors, biochemical, TCAMS library (AID 1159586); details: recombinant PfPK6, Kinase-Glo ATP depletion luminescence
[7] = biological target: Protein kinase 7 (PK7), Plasmodium falciparum 3D7 (PF3D7_0213400) (UniProt Q7YTF7); experiment: inhibition of Plasmodium PK7 catalytic activity – biochemical, TCAMS antimalarial set, Kinase-Glo luminescence (AID 1159587); details: recombinant PfPK7, Kinase-Glo ATP depletion luminescence
[8] = biological target: Calcium-dependent protein kinase 4 (Plasmodium falciparum (isolate 3D7)) (UniProt Q8IBS5); experiment: PfCDPK4 kinase inhibitors, biochemical, TCAMS library (AID 1159588; cut-off not given, nearly all actives have IC50 up to about 0.91 µM); details: recombinant PfCDPK4, Kinase-Glo ATP depletion luminescence
Chain of Calcium-dependent protein kinase 4 (Plasmodium falciparum (isolate 3D7)) (Q8IBS5 whole entry, looked up): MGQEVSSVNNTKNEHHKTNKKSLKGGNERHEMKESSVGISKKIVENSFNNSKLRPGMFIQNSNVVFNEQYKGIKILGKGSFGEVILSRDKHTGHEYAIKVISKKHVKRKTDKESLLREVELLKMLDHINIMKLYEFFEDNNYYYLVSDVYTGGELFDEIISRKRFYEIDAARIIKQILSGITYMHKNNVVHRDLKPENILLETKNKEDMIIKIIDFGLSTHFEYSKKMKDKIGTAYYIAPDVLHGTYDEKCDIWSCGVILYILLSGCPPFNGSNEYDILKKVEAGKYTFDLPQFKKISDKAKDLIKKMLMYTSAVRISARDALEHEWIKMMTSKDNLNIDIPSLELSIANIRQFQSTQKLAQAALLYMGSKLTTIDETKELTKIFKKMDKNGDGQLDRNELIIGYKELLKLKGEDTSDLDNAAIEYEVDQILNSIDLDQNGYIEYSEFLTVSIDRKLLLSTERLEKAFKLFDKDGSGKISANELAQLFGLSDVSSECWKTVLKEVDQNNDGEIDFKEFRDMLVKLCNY

Chain of L-lactate dehydrogenase (Plasmodium falciparum (isolate CDC / Honduras)) (Q27743 whole entry, looked up): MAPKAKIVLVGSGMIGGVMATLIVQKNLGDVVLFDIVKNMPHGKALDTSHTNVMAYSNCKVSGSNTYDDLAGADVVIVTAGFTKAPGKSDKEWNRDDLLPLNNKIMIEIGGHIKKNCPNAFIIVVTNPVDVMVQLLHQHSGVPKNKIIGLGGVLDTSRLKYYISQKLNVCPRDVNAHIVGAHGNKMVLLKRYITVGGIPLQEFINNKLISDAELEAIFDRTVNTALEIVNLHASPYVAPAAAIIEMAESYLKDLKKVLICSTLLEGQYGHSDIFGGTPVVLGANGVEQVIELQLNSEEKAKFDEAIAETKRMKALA
Chain of Calcium-dependent protein kinase 1 (Plasmodium falciparum (isolate 3D7)) (P62344 whole entry, looked up): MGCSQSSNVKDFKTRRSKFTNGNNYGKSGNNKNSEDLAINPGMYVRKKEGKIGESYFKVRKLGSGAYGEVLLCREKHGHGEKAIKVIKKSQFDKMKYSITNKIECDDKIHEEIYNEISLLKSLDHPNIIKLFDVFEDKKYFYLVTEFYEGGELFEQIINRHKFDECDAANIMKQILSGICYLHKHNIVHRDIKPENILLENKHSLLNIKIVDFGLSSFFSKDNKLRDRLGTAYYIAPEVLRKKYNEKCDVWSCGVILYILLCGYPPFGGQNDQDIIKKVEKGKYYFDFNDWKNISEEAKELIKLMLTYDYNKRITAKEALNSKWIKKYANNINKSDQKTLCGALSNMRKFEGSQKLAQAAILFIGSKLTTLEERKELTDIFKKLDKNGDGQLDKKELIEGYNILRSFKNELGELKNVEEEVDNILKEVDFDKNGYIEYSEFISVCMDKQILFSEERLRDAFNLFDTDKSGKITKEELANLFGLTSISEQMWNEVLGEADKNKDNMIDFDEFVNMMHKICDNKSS
Chain of Plasmodium falciparum protein kinase 6 (PK6, PF3D7_1337100) (Q8IDW1 1-305): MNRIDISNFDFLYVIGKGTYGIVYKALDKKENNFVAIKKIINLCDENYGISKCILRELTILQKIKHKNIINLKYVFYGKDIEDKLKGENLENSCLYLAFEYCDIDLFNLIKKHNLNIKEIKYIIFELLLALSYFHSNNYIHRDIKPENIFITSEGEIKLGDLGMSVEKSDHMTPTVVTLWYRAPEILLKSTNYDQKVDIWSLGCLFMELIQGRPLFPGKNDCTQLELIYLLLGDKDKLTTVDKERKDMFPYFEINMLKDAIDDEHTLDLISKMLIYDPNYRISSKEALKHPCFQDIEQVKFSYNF
Chain of Protein kinase 7 (PK7), Plasmodium falciparum 3D7 (PF3D7_0213400) (Q7YTF7 1-343): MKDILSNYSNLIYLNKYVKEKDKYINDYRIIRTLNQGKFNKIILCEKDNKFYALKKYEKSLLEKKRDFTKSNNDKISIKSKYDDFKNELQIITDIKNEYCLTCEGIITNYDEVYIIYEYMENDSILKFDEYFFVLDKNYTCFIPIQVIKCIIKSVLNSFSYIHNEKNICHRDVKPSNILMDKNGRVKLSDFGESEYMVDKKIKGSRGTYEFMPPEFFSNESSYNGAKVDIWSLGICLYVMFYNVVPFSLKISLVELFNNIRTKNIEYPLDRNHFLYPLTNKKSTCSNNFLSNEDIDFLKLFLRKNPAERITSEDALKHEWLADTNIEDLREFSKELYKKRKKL

SMILES	growth inhibition [1]	inhibition [2]	inhibition [3] [%]	growth inhibition [4]	outcome [5]	outcome [6]	outcome [7]	outcome [8]
Cc1cccc(N2CCN(C3CCC(NC(=O)c4cc5ccccc5[nH]4)CC3)CC2)c1C (configuration not stated)	21%	49%	-4	101% (active)	inactive	inactive	inactive	inactive
CCc1cc([C@H]2O[C@@H](n3cnc4c(NCC(c5ccccc5)c5ccccc5)nc(NCCNc5ccccn5)nc43)[C@H](O)[C@@H]2O)on1	32%	14%	-9	94% (active)	inactive	inactive	inactive	inactive
CCCCn1c(-c2ccco2)nc2c(c(=O)c3ccccc3n2C)c1=O	64% (active)	11%	-2	87% (active)	inactive	inactive	inactive	inactive
COc1cc(NC(=O)/C=C/c2cc(F)cc(F)c2F)cc(OCCN2CCC(O)(c3ccccc3)CC2)c1	82% (active)	54% (active)	6	103% (active)	inactive	inactive	inactive	inactive
N#Cc1ccc(N2CCN(Cc3ccc(-c4ccc(-c5nc6ccc(C(F)(F)F)cc6[nH]5)s4)cc3)CC2)nc1	73% (active)	13%	4	100% (active)	inactive	inactive	inactive	inactive
Nc1nc(-c2ccc3c(Nc4ccc(F)c(Cl)c4)ccnc3c2)cs1	88% (active)	13%	0	100% (active)	inactive	inactive	inactive	inactive
CN1CCN(Cc2cc3cc(NC(=O)/C=C/c4ccc(Cl)cc4)ccc3s2)CC1	20%	51% (active)	2	100% (active)	inactive	inactive	inactive	inactive
Cc1nc(C)c(CC(=O)Nc2ccc(-c3ccc(-c4nc5ccc(C(F)(F)F)cc5[nH]4)s3)cc2)s1	29%	57% (active)	-8	90% (active)	inactive	inactive	inactive	inactive
COc1ccc2nccc(NN=Cc3ccccc3)c2c1	99% (active)	-2%	-1	101% (active)	inactive	inactive	inactive	inactive
O=C(Nc1ccc(Cl)c(C(F)(F)F)c1)N[C@H]1CCN(CCCCCNC(=O)[C@@H]2C[C@H]2c2ccc(Cl)c(Cl)c2)C1	-2%	39%	0	94% (active)	inactive	inactive	inactive	inactive
O=C1C(=Cc2cc(Cc3ccccc3)ccc2O)SC(=S)N1Cc1ccccc1	53% (active)	16%	-2	98% (active)	inactive	inactive	inactive	inactive
N#Cc1ccc(-c2ccc(C(=O)Nc3ccc4c(c3)CCN(C3CCC3)CC4)nc2)cn1	15%	24%	-1	85% (active)	inactive	inactive	inactive	inactive
O=C(/C=C/c1c[nH]c2ccccc12)NCCCCCN1CCC(c2c[nH]c3ccccc23)CC1	0%	20%	5	96% (active)	inactive	inactive	inactive	inactive
COc1cccc(C(C)(C)NC[C@@H](O)[C@H](Cc2ccccc2)NC(=O)c2cc(C3CCCC3)cc(N3CCCCS3(=O)=O)c2F)c1	99% (active)	16%	7	99% (active)	inactive	inactive	inactive	inactive
COc1ccccc1C1CC(c2ccccc2)=NN1C(=O)c1ccco1 (configuration not stated)	95% (active)	12%	-2	97% (active)	inactive	inactive	inactive	inactive
O=C(Nc1ccc(Cl)cc1)c1ccc(CN2CCCN(CC3CCCCC3)CC2)cc1	42%	48%	0	92% (active)	inactive	inactive	inactive	inactive
O=C(Nc1ccc(Cl)cc1)Nc1cccc(-c2cccc(-c3nc4ccccc4[nH]3)c2)c1	56% (active)	70% (active)	0	100% (active)	inactive	inactive	inactive	inactive
CNC(=O)COC(=O)c1c2c(nc3ccccc13)C(=Cc1ccc3c(c1)OCO3)CCC2	36%	7%	-2	83% (active)	inactive	inactive	inactive	inactive
COc1cc(NC(=O)N2CCOC(CCN3CCC(c4ccccc4)CC3)(c3ccc(Cl)c(Cl)c3)C2)cc(OC)c1 (configuration not stated)	73% (active)	12%	0	93% (active)	inactive	inactive	inactive	inactive
CCN1CCN(c2cc(C)c3cc(NC(=O)c4cccc(C(F)(F)F)c4)ccc3n2)CC1	85% (active)	24%	0	101% (active)	inactive	inactive	inactive	inactive

SMILES	growth inhibition [1]	inhibition [2]	inhibition [3] [%]	growth inhibition [4]	outcome [5]	outcome [6]	outcome [7]	outcome [8]
Oc1ccc(CNCCCCCCNCCc2ccc(Cl)cc2)cc1O	7%	2%	2	94% (active)	inactive	inactive	inactive	inactive
COc1cc2ncnc(NCCc3ccccc3Cl)c2cc1OC	11%	0%	3	88% (active)	inactive	inactive	inactive	inactive
CC1CCCN(c2ccc(NC(=O)c3cccs3)cc2[N+](=O)[O-])C1 (configuration not stated)	96% (active)	14%	-2	96% (active)	inactive	inactive	inactive	inactive
N#Cc1ccc2c(c1)CCN(CCC1CCC(NC(=O)/C=C/c3ccc(Cl)c(Cl)c3)CC1)CC2 (configuration not stated)	51% (active)	31%	-11	100% (active)	inactive	inactive	inactive	inactive
Cc1cc(C)cc(-n2c(C)cc(C=C3SC(=Nc4ccc(Cl)cc4)NC3=O)c2C)c1	97% (active)	12%	-7	97% (active)	inactive	inactive	inactive	inactive
O=C(NC1CCN(Cc2ccccc2)CC1)c1ccc(-c2nc3cc(Cl)c(F)cc3[nH]2)s1	99% (active)	28%	3	101% (active)	inactive	inactive	inactive	inactive
COc1cccc(-c2c(C#N)c(N)nc3c2c(C)nn3-c2ccccc2)c1O	100% (active)	4%	7	100% (active)	inactive	inactive	inactive	inactive
CCN(CC)CCN(Cc1ccc(-c2ccc(Cl)s2)cc1)C(=O)Cn1c(CCc2cccc(F)c2F)nc(=O)c2ccccc21	27%	24%	-4	96% (active)	inactive	inactive	inactive	inactive
O=C(Nc1cccc(C(F)(F)F)c1)Nc1cc(F)c(F)cc1Cl	98% (active)	-1%	5	83% (active)	inactive	inactive	inactive	inactive
CCCc1ccc(NC(=O)c2cccc(CN3CCCN(Cc4cccc(O)c4)CC3)c2)cc1	40%	15%	-2	97% (active)	inactive	inactive	inactive	inactive
COc1ccc(CCC(C)N2C[C@@H](N)[C@H](c3cn(C)c4cnccc34)C2)cc1 (some centres not stated)	-4%	5%	-1	98% (active)	inactive	inactive	inactive	inactive
Cc1ccccc1C1CCN(C2CCC(NC(=O)/C=C/c3ccc(F)c(F)c3)CC2)CC1 (configuration not stated)	7%	34%	-1	93% (active)	inactive	inactive	inactive	inactive
Oc1ccc(CCNc2nc(NCCCOc3ccccc3-c3cccc(C(F)(F)F)c3)nc(N3CCNCC3)n2)cc1	5%	24%	-1	93% (active)	inactive	inactive	inactive	inactive
CCCCN(C(=O)c1ccccc1C)c1nnc(-c2ccccc2C)s1	94% (active)	10%	2	92% (active)	inactive	inactive	inactive	inactive
N#Cc1ccc(CN2CCCN(Cc3cccc(NC(=O)c4ccc(Cl)c(Cl)c4)c3)CC2)cc1	10%	19%	-1	95% (active)	inactive	inactive	inactive	inactive
CCN1CCN(c2cc(C)c3cc(NC(=O)C=Cc4cccc(OC)c4OC)ccc3n2)CC1	38%	18%	-3	99% (active)	inactive	inactive	inactive	inactive
Cc1ncsc1CCN1C(=O)CC2(C1=O)C(=O)N(Cc1ccccc1)c1ccc(Cl)cc12 (configuration not stated)	46%	0%	1	86% (active)	inactive	inactive	inactive	inactive
Cc1cccc(OC2CCN(c3ncc(C(=O)NCCCN4CCCC4=O)cc3Cl)CC2)c1	95% (active)	7%	-2	96% (active)	inactive	inactive	inactive	inactive
Cc1cccc2[nH]c(-c3ccc(-c4cccc(CNCCNC(=O)c5ccnn5C)c4)s3)nc12	87% (active)	17%	-4	102% (active)	inactive	inactive	inactive	inactive

— PubChem BioAssay
